Only some compounds are listed: those with a hit (about 21% of all), similar ones and a draw of the others.
ClpP mod: qHTS Assay for Activators of ClpP; Potency, µM (highest dose often 57.5 µM), for the others: at the top dose activity change, negative = active; purified B. subtilis ClpP, FRET peptide cleavage, 20 min; hit rate 1.9% among 340,000; ATP-dependent Clp protease proteolytic subunit (Bacillus subtilis (strain 168)), P80244; active = well fitted falling curve with a large enough effect; inconclusive = small, poorly fitted or top-dose-only effect; inactive = no such curve, though single readings can be large or run the other way; also: potency is read from the fitted curve at half-maximal effect; the source files actives as falling curves though it sought activators and does not explain the sign; nearly all actives have a fitted effect of over 65% in size
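FRET quenching reversal measured ClpP activation: 10 microg/mL B. subtilis ClpP at pH 8 with the FRET-FV decapeptide, read at 430 nm after 320 nm excitation. The 20-min minus 0-min signal was scaled between DMSO/no-enzyme wells and ADEP (5.8 microM final).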
TDP1 cell CPT: DT40-hTDP1 cell growth loss with CPT; chicken DT40 Tdp1-/-;hTDP1 cells + 20 nM CPT, ATP luminescence, 48 h; Potency, µM (series often up to 46.2 µM), for inactives: top-dose activity change, negative = growth inhibition, hits mostly inhibitors; hit rate 12% among 420,000; AID 686979; also: potency is read from the fitted curve at half-maximal effect; % is scaled to controls: 0 for no effect and ±100 for the full control effect; nearly all actives have a fitted effect of over 55% in size
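Chicken DT40 Tdp1-/- cells stably complemented with human TDP1 were seeded at 400 cells/well in medium containing 20 nM camptothecin, exposed to pin-transferred compounds, and grown at 37 °C for at least 48 hr. Viability was read as ATP luminescence.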
D3 antag: antagonists of human D3 dopamine receptor; AID 652054; max response, negative = inhibition, %; hit rate 2.5% among 360,000; D3R cells, DiscoveRx beta-arrestin luminescence, antagonist mode; hits give low values; in the data active = max response below about -50%; inconclusive = no clear call, values can overlap the other calls; also: % is scaled to controls: 0 for no effect and ±100 for the full control effect
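Cells expressing the human receptor were seeded at 1500 cells/well, incubated overnight at 37 degrees C in 5% CO2, then exposed to library compounds with dopamine controls for 90 minutes at 37 degrees C before luminescent detection.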
D3 ag: agonists of human D3 dopamine receptor; hit rate 0.58% among 410,000; max activation, %; D3R DiscoveRx beta-arrestin cells, luminescence, 90 min; P35462; in the data active = max activation above about 30%; also: 0% is about no effect
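Agonist-mode cell screen: cells plated at 1500/well and incubated overnight at 37 °C, then exposed to library compounds for 90 min at 37 °C. Detection reagent was added for 30–60 min at room temperature, and luminescence was read.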
IL1B secr inh: blocks inflammasome-driven IL-1 beta release; THP-1 LPS/ATP IL-1B secretion, AlphaLISA, 16 h; hits give low values; activity change, % at 57.5 µM; hit rate 4.7% among 360,000; in the data active = activity change below about -50%; inconclusive = mostly about -30% to -49%; also: % is scaled to controls: 0 for no effect and ±100 for the full control effect
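THP-1 cells pretreated 1 hr with compounds (up to 57.5 uM final), then stimulated with LPS (250 ng/mL final) plus ATP (1.25 mM final); secreted IL-1B measured by AlphaLISA after 16 hr, decreased signal indicating inhibition.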
TDP1 cell noCPT: qHTS for Inhibitors of human tyrosyl-DNA phosphodiesterase 1 (TDP1): qHTS in cells in absence of CPT | DT40 Tdp1-/- hTDP1 cells, no CPT, ATP luminescence, 48 h | Potency, µM (highest dose often 46.2 µM), for the others: at the top dose activity change, negative = growth inhibition, actives largely listed as inhibitors | hit rate 15% among 420,000 | AID 686978, 2013; also: potency is read from the fitted curve at half-maximal effect; % is scaled to controls: 0 for no effect and ±100 for the full control effect; nearly all actives have a fitted effect of over 55% in size
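Luminescent ATP content (CellTiter-Glo) served as the growth readout. Knockout chicken DT40 cells expressing human TDP1 were exposed to compounds without camptothecin for a minimum 48 hr at 37 °C.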
Starred values were filed as active, the others as inactive; ? = inconclusive; / = not tested or not shown; [ ] = dose if it differs, or a comment. Unless noted, calls follow the shape of the dose curve; as a rule, active = well fitted inhibition curve with a large enough effect; inconclusive = small, poorly fitted or top-dose-only effect; inactive = flat fitted curve, though single readings scatter.

SMILES | ClpP mod | TDP1 cell CPT | D3 antag | D3 ag | IL1B secr inh | TDP1 cell noCPT
CN(C)CCCNc1nc2cc(-c3cncnc3)sc2c(=O)n1C | -13.7% | -29.3% | 0.0 | -9.7 | -0.7 | -27.4%
Cc1ccc(S(=O)(=O)NCC(c2ccco2)N2CCc3ccccc3C2)cc1 (configuration not stated) | 2.3% | 23.1µM* | -6.2 | -19.5 | 1.6 | ?
O=[N+]([O-])c1nc2ccccc2[nH]1 | -10.7% | -8.1% | -16.8 | -3.2 | 41.7 | -28.0%
CC(C)C(=O)NC(=S)Nc1ccc(S(=O)(=O)NC2CCCCC2)cc1 | 0.8% | ? | -16.9 | -10.0 | 3.6 | -25.9%
CCn1c(-c2ccccc2F)nc2cc(NC(C)=O)cc(C(=O)NC(c3ccccn3)C(F)(F)F)c21 (configuration not stated) | / | -4.0%[9.04 µM] | / | / | / | ?
Cc1ccc(NS(=O)(=O)c2c(C(=O)N3CCOCC3)c(C)n(C)c2C)cc1C | -2.8% | -24.1% | 1.5 | 0.7 | 0.0 | 1.3%
CC(=O)c1sc2c(c1OC(=O)c1ccc(Cl)cc1Cl)c(=O)n(-c1ccccc1)c(=S)n2-c1ccccc1 | 0.7% | ? | -1.2 | 0.0 | -60.2* | 20.6µM*
CC(=O)Nc1c(O)[nH]c2ccccc12 | 0.5% | -15.9% | -29.5 | -16.2 | 21.1 | 0.4%
COc1ccc(CN(CCC(c2ccc3c(c2)OCO3)c2ccccc2OC)C(C)=O)cc1 (configuration not stated) | -4.4% | ? | / | 0.1 | / | 20.6µM*
O=C(O)c1cc([N+](=O)[O-])c(Sc2nc3ccccc3[nH]2)c([N+](=O)[O-])c1 | 1.3% | -18.2% | -7.6 | 0.6 | -7.3 | -15.3%
CSc1ccc(C(=O)C2CCCN(Cc3cccc4nccnc34)C2)cc1 (configuration not stated) | / | 14.6µM* | 0.0 | -37.1 | -19.9 | ?
Cc1cc2nc(-c3ccccc3)c(Cc3ccccc3)n2c(C)c1Br | -1.1% | 23.1µM* | -11.6 | -8.0 | -4.0 | ?
COc1cc(OC)c(Nc2nc3ccc(C(=O)c4ccccc4)cc3n3c(C)nnc23)cc1Cl | -0.2% | 11.7% | / | -3.2 | / | -0.1%
COc1ccc(N(Cc2cc3cccc(C)c3[nH]c2=O)S(=O)(=O)c2ccc(Cl)cc2)cc1 | -7.1% | ? | 27.7 | -3.9 | 4.3 | 23.1µM*
O=[N+]([O-])c1nn(-c2ccccc2)n(O)c1=NCCc1ccccc1 | -9.8% | 6.51µM* | 6.4 | 6.7 | -5.4 | 14.6µM*
COc1ccc(-n2c(O)c(/C=N/NS(=O)(=O)c3cccc([N+](=O)[O-])c3)c3ccccc3c2=O)cc1OC | / | 23.1µM* | -7.0 | -1.1 | 33.8 | 18.4µM*
CC(C)Cn1c(CNC(=O)c2ccccc2)nc2ccccc21 | -0.9% | -29.2% | -55.6* | 10.8 | ? | ?
COc1ccccc1NC(=O)Nc1ccc(C(=O)N2CCCCC2)cc1 | -0.4% | ? | -8.7 | -7.1 | ? | 20.6µM*
O=C(CSc1nnc(-c2ccco2)o1)c1ccc(O)cc1O | / | ? | 42.7 | 8.5 | 23.2 | ?
CCn1c(C2CC(=O)N(c3ccc(C)c(C)c3)C2)nc2ccccc21 (configuration not stated) | 0.1% | ? | ? | -7.3 | -15.5 | 18.4µM*
Cc1cccc(Nc2nc(-c3sc(C)nc3C)cs2)c1 | -0.6% | ? | 4.2 | 8.3 | -53.8* | 16.4µM*
Cc1cc2nc(-c3ccccc3)c(Cc3ccsc3)n2c(C)c1Br | -7.5% | 14.6µM* | -25.3 | -6.5 | 17.1 | 14.6µM*
C#C[C@]1(OC(C)=O)CC[C@H]2[C@@H]3CCC4=CC(=O)CC[C@@H]4[C@H]3CC[C@@]21C | / | 8.41µM* | / | 8.3 | / | 11.9µM*
Cc1cc(C(=O)Nc2ccccc2-c2nc(CNC(=O)C3COc4ccccc4O3)c(C)o2)c(C)o1 (configuration not stated) | / | 5.3%[9.04 µM] | / | / | / | -20.1%

Screens (PubChem)
